# Assay outcomes deposited in PubChem by National Center for Advancing Translational Sciences (NCATS).
# APE1 inh – qHTS Assay for Inhibitors of the Human Apurinic/apyrimidinic Endonuclease 1 (APE1) | DNA repair nuclease/redox regulator APEX1 (Homo sapiens), P27695 | recombinant APE1, TAMRA/BHQ-2 abasic DNA cleavage fluorescence | Potency, µM (highest dose often 65.8 µM), hits mostly inhibitors | 0.35% of 350,000 active | AID 2517, 2012; note: nearly all actives have a fitted effect of over 55% in size
#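 Compound pre-exposure to 0.75 nM APE1, 15 min at ambient temperature. Reaction initiated with 50 nM TAMRA/BHQ-2 THF substrate, read immediately in kinetic mode, 525 nm excitation, 598 nm emission.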
# Tb PGK inh – qHTS Assay to Find Inhibitors of Phosphoglycerate Kinase. AID 602233, 2012. Phosphoglycerate kinase, glycosomal (Trypanosoma brucei brucei), P07378. Potency, µM (titrated, usually from 57.5 µM), hits mostly inhibitors. 0.043% of 380,000 active. PGK/GAPDH coupled, Kinase-Glo luminescence, 60 min; note: nearly all actives have a fitted effect of over 60% in size
#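 Luminescent ATP detection (Kinase-Glo Plus) follows a 60-minute room-temperature incubation, with wells lacking PGK as controls. Buffer: 100 mM TEA (pH 7.6), 5 mM MgCl2, 0.01% Tween-20. Coupling enzyme GAPDH (100 nM final) supplies unstable 1,3-BPG in-well.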
# RECQ1 inh-1 – qHTS Assay for Inhibitors of RecQ-Like Dna Helicase 1 (RECQ1); Potency, µM (series often up to 57.3 µM), usual class: inhibitors; RECQ1 DNA unwinding, red fluorescence kinetic read; ATP-dependent DNA helicase Q1 (Homo sapiens), P46063; AID 2549, 2010; 0.54% of 240,000 active; note: nearly all actives have a fitted effect of over 30% in size
#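 50 nM RECQ1T1 preincubated 15 min with compound in Tris pH 8.0 buffer with MgCl2, DTT, Tween-20 and 2.5 ug/ml poly(dI-dC); started with 200 nM TAMRA/BHQ-2 forked duplex and 2 mM ATP. Unwinding read as fluorescence (525/598 nm), two reads 2 h apart.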
# GLS inhibitor – qHTS for Inhibitors of Glutaminase (GLS); Glutaminase kidney isoform, mitochondrial (Homo sapiens), O94925; GLS enzymatic activity, qHTS titration; Potency, µM (series often up to 45.5 µM), usual class: inhibitors; 0.21% of 410,000 active; AID 624170, 2012
# Target sequence (O94925 whole entry, looked up, canonical isoform): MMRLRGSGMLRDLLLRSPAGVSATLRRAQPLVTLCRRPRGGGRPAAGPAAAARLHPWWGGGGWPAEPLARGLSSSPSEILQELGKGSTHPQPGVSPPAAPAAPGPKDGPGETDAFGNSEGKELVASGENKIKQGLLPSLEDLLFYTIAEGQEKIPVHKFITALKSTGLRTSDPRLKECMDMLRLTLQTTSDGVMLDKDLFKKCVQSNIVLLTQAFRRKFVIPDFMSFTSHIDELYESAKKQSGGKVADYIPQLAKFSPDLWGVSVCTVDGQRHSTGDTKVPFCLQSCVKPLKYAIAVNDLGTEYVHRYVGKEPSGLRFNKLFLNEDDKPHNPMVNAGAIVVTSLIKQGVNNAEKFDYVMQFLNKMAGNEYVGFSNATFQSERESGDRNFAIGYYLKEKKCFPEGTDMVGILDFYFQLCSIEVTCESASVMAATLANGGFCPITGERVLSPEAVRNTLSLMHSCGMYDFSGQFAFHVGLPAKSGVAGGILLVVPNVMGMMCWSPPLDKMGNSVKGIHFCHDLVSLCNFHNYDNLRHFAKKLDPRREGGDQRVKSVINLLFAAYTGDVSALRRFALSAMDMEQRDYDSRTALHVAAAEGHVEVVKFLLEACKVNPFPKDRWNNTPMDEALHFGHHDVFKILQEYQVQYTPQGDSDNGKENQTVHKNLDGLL
#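 hKGA; 45 mM KH2PO4 pH 8.2 + 0.02% Tween-20; cpd via pin tool; 1 mM Gln soln; GluOx/HRP/Amplex Red; RT 30 min; fluor. t0 & final.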
# BLM inh – qHTS Assay for Inhibitors of Bloom's syndrome helicase (BLM) | RecQ-like DNA helicase BLM (Homo sapiens), P54132 | recombinant BLM DNA unwinding, fluorescence dequenching | Potency, µM (series often up to 56.1 µM), usual class: inhibitors | 0.2% of 350,000 active; note: nearly all actives have a fitted effect of over 35% in size
# TDP1 block – qHTS Assay for Inhibitors of Tyrosyl-DNA Phosphodiesterase (TDP1). Potency, µM (doses to about 130 µM), hits mostly inhibitors. recombinant TDP1, AlphaScreen DNA substrate cleavage. 0.28% of 350,000 active. Tyrosyl-DNA phosphodiesterase 1 (Homo sapiens), Q9NUW8; note: nearly all actives have a fitted effect of over 40% in size
#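 Steps: enzyme plus compound, 15 min RT; add biotin/phosphotyrosine-FITC oligonucleotide (15 nM final), react 5 min; add donor/acceptor beads (10 ug/ml final), 10 min; read AlphaScreen. Tdp1 at 1 nM final.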
# RECQ1 conf – Confirmation qHTS Assay for Inhibitors of RecQ-Like Dna Helicase 1 (RECQ1). 28% of 610 active. shares compounds with RECQ1 inh-1. Potency, µM (doses to about 229 µM), actives largely listed as inhibitors. RECQ1 helicase DNA unwinding, fluorescence; note: nearly all actives have a fitted effect of over 45% in size
# RECQ1 ADP FP – Counterscreen for RECQ1 Inhibitors: ADP Fluorescence Polarization Displacement Assay | Potency, µM (top dose mostly 228 µM), hits mostly inhibitors | AID 2711, 2010 | shares compounds with RECQ1 inh-1 | ADP fluorescence polarization displacement counterscreen | 27% of 530 active; note: nearly all actives have a fitted effect of over 45% in size
# RECQ1 inh-2 – Confirmation qHTS Assay for Inhibitors of RecQ-Like Dna Helicase 1 (RECQ1) - Round 2 Cherry Picks; AID 504841, 2011; 15% of 1,100 active; shares compounds with RECQ1 inh-1; recombinant RECQ1 DNA unwinding, red fluorescence; Potency, µM (series often up to 119 µM), actives largely listed as inhibitors; note: nearly all actives have a fitted effect of over 50% in size
# Numbers stand for hits; 0 = inactive; ? = inconclusive; - = no result shown; [ ] = another dose, or the depositor's remark. In the library only some 0.85% were active in any assay of this set; here they are far more common. Calls come from the whole dose curve; as a rule, active = well fitted curve in the direction sought with a large enough effect; inconclusive = small, poorly fitted or top-dose-only effect, or another doubt; inactive = no such curve, though single readings can be large; an effect the other way counts as inactive or inconclusive.
SMILES,APE1 inh,Tb PGK inh,RECQ1 inh-1,GLS inhibitor,BLM inh,TDP1 block,others
COc1cc(C(C)C)c2c(c1)S(=O)(=O)N(COc1cc(=O)n3cccc(OCCN4CCCCC4)c3n1)C2=O,0,-,0,-,0,0,
NCCCC[C@H](NC(=O)[C@@H]1CCCN1C(=O)[C@@H]1CSSC[C@H](NC(=O)CNC(=O)CNC(=O)CN)C(=O)N[C@@H](Cc2ccc(O)cc2)C(=O)N[C@@H](Cc2ccccc2)C(=O)N[C@@H](CCC(N)=O)C(=O)N[C@@H](CC(N)=O)C(=O)N1)C(=O)NCC(N)=O,-,-,-,0,-,-,
C#Cc1ccc([C@@H]2C=C(C(=O)OCC=C)O[C@H](OCC)[C@H]2CCCO)cc1,0,0,0,0,0,0,
CC(C)NC(=O)c1cc(-c2ccco2)nn1-c1ccc(Cl)cc1,0,0,0,0,0,0,
O=P1(O)Oc2c(c(-c3ccccc3)cc3ccccc23)-c2c(-c3ccccc3)cc3ccccc3c2O1,0,-,?,-,0,0,RECQ1 inh-2=?
O=C(c1ccc(F)cc1)N1CCOCC1,0,0,0,0,0,0,
Clc1nc(NCC2CCCO2)c2[nH]cnc2n1 (configuration not stated),-,-,-,-,-,0,
CS(=O)(=O)N(CC(=O)Nc1ccc(CC#N)cc1)c1ccc(C23CC4CC(CC(C4)C2)C3)cc1,0,-,7.94µM,0,0,0,RECQ1 inh-2=?
N#Cc1c(-c2ccco2)cc(-c2ccccc2)[nH]c1=O,32µM,0,22µM,0,?,-,RECQ1 conf=?;RECQ1 ADP FP=?
O=C(/C=C\c1ccco1)NC(=S)Nc1ccccc1O,0,0,0,0,0,0,
CC(=O)n1cc([C@H]2C=C(C(=O)Nc3ccccc3)O[C@@H](OCc3ccc(CO)cc3)C2)c2ccccc21,0,0,0.35µM,0,0,0,RECQ1 conf=0;RECQ1 ADP FP=0
COc1ccc(C(=O)NC2CCCCCC2)cc1S(=O)(=O)N1CCCc2ccccc21,0,0,0,0,0,0,
CCn1cc(CCC(=O)O)c(C)n1,0,0,0,0,0,0,
CO/N=C(\C(=O)N[C@@H]1C(=O)N2C(C(=O)OCOC(=O)C(C)(C)C)=C(/C=C\c3scnc3C)CS[C@H]12)c1csc(N)n1,0,-,-,-,-,-,
CC(=O)C(Sc1ccc2nnc(-c3ccc(F)cc3)n2n1)C(C)=O,0,0,0,0,0,0,
C[C@H]1COC(=O)O1,0,-,0,-,0,0,
O=C(Nc1nnc(C2CC2)s1)C1CC(=O)N(c2ccc3c(c2)OCCO3)C1 (configuration not stated),?,0,28µM,0,0,-,RECQ1 inh-2=?
COc1ccc(-c2csc(NC(=O)c3ccc(S(=O)(=O)N4CCc5ccccc5C4)cc3)n2)c(OC)c1,0,0,0,0,0,0,RECQ1 conf=0;RECQ1 ADP FP=0
COc1ccc2nc3c(cc2c1)Cc1ccccc1-3,0,-,0,-,0,0,
CC(C)(C)n1ncc2c(=O)n(Cc3cccc(C(F)(F)F)c3Cl)cnc21,0,-,-,-,-,-,
CCc1cc(-c2oncc2-c2ccc(OC)cc2)c(O)cc1OC,0,-,0,-,0,0,
Cc1noc(C)c1COc1ccc(C(=O)NCc2ccccn2)cc1,0,0,0,0,0,0,RECQ1 conf=0;RECQ1 ADP FP=?
Cc1cccc(N2CCN(C(=O)Cn3c(=O)[nH]c4ccsc4c3=O)CC2C)c1 (configuration not stated),0,0,0,0,0,0,
O=C1C(=Cc2ccc(Br)o2)C(=O)c2ccccc21,8.91µM,7.94µM,8.91µM,0,0,?,RECQ1 conf=?
Cc1[nH][nH]c(=O)c1C(c1ccc(-c2ccc(F)cc2)o1)c1c(C)[nH][nH]c1=O,0,0,0,0,0,0,
SMILES,APE1 inh,Tb PGK inh,RECQ1 inh-1,GLS inhibitor,BLM inh,TDP1 block,others
Cc1ccc(S(=O)(=O)/N=C2/NC(=O)/C(=C\c3ccccc3)S2)cc1,0,0,-,0,-,0,
O=C(O)CCc1nn2c3ccccc3n(Cc3ccccc3)c2nc1=O,0,0,0,0,0,0,
O=C(COc1cccnc1[N+](=O)[O-])Nc1c(Cl)cccc1Cl,0,0,-,0,-,0,
CN1CCc2ccc3c4c2[C@]1(C)Cc1cccc(c1-4)OCO3,?,-,0,-,0,0,
CS/C(=N\S(=O)(=O)c1cccs1)NC(=O)CSc1nc2ccccc2s1,0,0,?,?,0,0,RECQ1 inh-2=?
CC(N)(C(=O)O)c1ccc(S(=O)(=O)O)cc1 (configuration not stated),?,-,0,-,-,0,
O=C(O)CCC(=O)N1N=C(c2ccco2)CC1c1cccs1 (configuration not stated),0,0,0,0,0,0,RECQ1 conf=0;RECQ1 ADP FP=0
Clc1nc(NCc2cccs2)c2[nH]cnc2n1,-,-,-,-,-,0,
O=C(CCc1ccccc1)NNC(=O)Nc1ccccc1,0,0,0,0,0,0,
CCOc1ccc(/C=C2\SC(=S)NC2=O)cc1OC,0,0,0,0,0,0,
N#Cc1nc(Nc2cccc3ccccc23)nc(NC2CCCC2)n1,-,-,-,-,-,0,
CC(C)NS(=O)(=O)c1ccc(NC(=S)NC(=O)c2ccc(-c3ccccc3)cc2)cc1,0,0,?,0,0,0,RECQ1 inh-2=0
COC(=O)c1sc2ccccc2c1NC(=O)c1ccc(S(=O)(=O)N2CCCCC2)cc1,0,0,0,0,0,0,
